Screening results deposited in PubChem BioAssay by Broad Institute.
N-glyco inh – increase of ERlucT glycosylation luciferase signal, primary screen, N-linked glycosylation inhibitor project, D54 ERlucT cells, luminescence, set 2 | D54 ERlucT glycosylation luciferase reporter, 24 h; percent of 100 nM tunicamycin response | 360,000 tested, 0.23% active | AID 588692, 2011 | reporter increase, % at 12.5 µM;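 active = mean luciferase reporter signal, scaled so untreated is 0 and the glycosylation-blocking control 100, at or above a set limit in every replicate; inconclusive = mean reaches the limit but not every replicate does; inactive = mean below the limit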;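 note: luciferase carries N-glycosylation sites so blocking glycosylation raises the light; 0% = median of neutral control wells and 100% = median of 100 nM tunicamycin wells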
RAD54 inh – inhibitors of human RAD54 branch migration, primary screen, biochemical, fluorescence, single point. RAD54 Holliday junction branch migration, FAM/BHQ fluorescence. inhibition, % at 10.4 µM. 360,000 tested, 0.14% active. AID 602329, 2012;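 active = mean normalized replicate activity at least 40 and at least half of replicates scoring 40 or more; inconclusive = only one of the two criteria met; inactive = mean below 40 and under half of replicates reaching 40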;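 note: 0% = median of neutral control wells and 100% = median of positive control wells; inhibitors cause a drop in the FAM fluorescence signal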
dFosB act – activators of delta FosB homodimer, primary screen, biochemical, fluorescence polarization, TAMRA-CDK5 oligo, single point. Protein FosB (Mus musculus), P13346. purified delta FosB; percent of positive-control signal above neutral wells. activation, % at 25 µM. 340,000 tested, 0.99% active;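 active = mean activation above about 17%, with every replicate also reaching it, limit read from the data, passing the limit was not always enough; inconclusive = only one of the two conditions met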
Target sequence (P13346 whole entry, looked up): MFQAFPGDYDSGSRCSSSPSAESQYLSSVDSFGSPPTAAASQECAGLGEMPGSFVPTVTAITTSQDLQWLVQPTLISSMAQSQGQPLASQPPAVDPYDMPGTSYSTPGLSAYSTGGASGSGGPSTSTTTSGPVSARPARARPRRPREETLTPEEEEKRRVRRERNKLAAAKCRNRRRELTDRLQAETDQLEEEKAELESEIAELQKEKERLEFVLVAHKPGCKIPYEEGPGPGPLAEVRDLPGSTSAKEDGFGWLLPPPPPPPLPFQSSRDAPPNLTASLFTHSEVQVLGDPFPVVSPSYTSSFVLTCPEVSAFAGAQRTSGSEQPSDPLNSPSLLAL
RAD52 anneal inh – RAD52 DNA annealing inhibitors, primary screen, biochemical, FRET, single point, set 2; recombinant RAD52 DNA annealing, FRET fluorescence; inhibition, % at 18.7 µM; 360,000 tested, 0.46% active;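 active = every replicate showing at least 50% inhibition; inconclusive = mean inhibition at least 50% but not in every replicate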
PvdQ acylase – P. aeruginosa PvdQ acylase inhibitors, primary screen, biochemical, fluorescence, plate reader and imaging, single point | purified PvdQ acylase | inhibition, % at 10 µM | 340,000 tested, 0.063% active | AID 488965, 2010; in the data active = inhibition above about 30%, passing the limit was not always enough; inconclusive = no clear call, values can overlap the other calls;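 note: 0% = vehicle neutral wells and 100% = reference inhibitor wells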
F508del corr – F508del CFTR correction, initial screen, CFBE line, single point | CFBE cells, YFP halide quenching; stimulated with forskolin plus potentiator P3; % fluorescence drop versus neutral controls | activity (quench increase), % at 7.58 µM | 350,000 tested, 0.36% active;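 active = mean added fluorescence quench of at least 8% versus neutral control, with both replicates also reaching 8%; inconclusive = only one of the mean or replicate conditions met; inactive = mean below 8% and not both replicates reaching 8%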;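 note: cells transiently co-express mutant CFTR-F508del with the halide-sensitive YFP; corrector assay measuring rescue of mutant channel to the surface after 24 h compound exposure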
The depositor's hits bear a star; ? = inconclusive; · = no result shown. In the library only some 1.5% were active in any assay of this set; here they are far more common.

SMILES	N-glyco inh	RAD54 inh	dFosB act	RAD52 anneal inh	PvdQ acylase	F508del corr
CNc1ccc(/C=C/C(=O)c2cccc3ccccc23)cc1[N+](=O)[O-]	46*	·	-12	-8	-10	·
CCN(CC)CCNC(=O)c1ccc2c(c1NCCO)C(=O)c1ccccc1C2=O	-23	122*	·	87*	·	-2
COc1cccc(CNC(=O)c2cc3c(c(-c4cccc(-c5cccc(C#N)c5)c4)n2)[C@H](CCO)N([S@@](=O)C(C)(C)C)C3)c1	·	-4	·	59*	·	-1
O=C(Nc1ccc(N2CCCC2)cc1)c1cccc(F)c1	-1	1	19*	·	-13	·
O=C(NC1CCCCC1)C(c1ccc(O)c(O)c1)N(C(=O)Cn1nnc2ccccc21)c1cccc(O)c1 (stereo unspecified)	-2	·	32*	-13	-6	2
Cc1cccc(CC(=O)Nc2cccnc2)c1	0	6	0	-10	1	8.4*
COc1ccc(NC(=O)CCS(=O)(=O)c2ccc(Cl)cc2)cc1	1	5	-3	-8	-12	0
OC(CNCC1CCCO1)COc1ccc(OCC(O)CNCC2CCCO2)cc1 (stereo unspecified)	-3	8	-6	·	-7	·
c1ccc2[nH]c3cc4ncnc4cc3nc2c1	26*	·	-11	-316	-18	-2
Cc1ccc(-c2csc3ncn(CC#N)c(=O)c23)cc1C	3	-2	-13	-24	8	10*
Oc1cccc(/C=N/Nc2cc(N3CCCC3)nc(N3CCCC3)n2)c1	13	·	57*	·	-3	·
Cc1cnc(NC(=O)c2ccc(-c3nc4ccccc4s3)o2)s1	4	2	-23	·	-5	·
CCCN1C[C@H](C)[C@H](OC)CN(C)C(=O)c2ccc(NC(=O)c3cccc(OC)c3)cc2OC[C@H]1C	·	7	·	23	·	2
Cc1cccc(-c2ccc(C3[C@@H]4CN(Cc5ccccc5)C[C@H]3N4)cc2)c1 (stereo partly specified)	·	·	·	50*	·	2
C[C@@H]1CCCCO[C@@H](CN(C)Cc2ccc3c(c2)OCO3)[C@@H](C)CN([C@@H](C)CO)C(=O)c2cc(NC(=O)Nc3ccc(C(F)(F)F)cc3)ccc2O1	·	-2	·	46	·	1
C[C@@H]1CN([C@@H](C)CO)C(=O)c2cccc(NC(=O)NC3CCCCC3)c2O[C@@H]1CN(C)Cc1ccc(Cl)c(Cl)c1	·	-6	·	-7	·	9.3*
COc1ccc(CCC(=O)N2CCN(S(=O)(=O)c3ccc4ccccc4c3)CC2)cc1	-2	·	-4	·	-9	·
Cc1ccc2nc(-c3ccc(CN4CCC(c5nc6ccccc6[nH]5)CC4)cc3)c(-c3ccccc3)nc2c1	·	·	·	-34	·	-3
Cc1cccn2c(=O)c(/C=N/O)c(NCc3ccccc3)nc12	1	·	3	0	-26	1
CCc1ccc(C2NC(=S)NC3=C2C(=O)N(c2ccccc2OC)C(c2ccc(CC)cc2)N3)cc1 (stereo unspecified)	-2	0	101*	·	5	·
O=C(C[C@H]1CC[C@@H]2[C@H](COC[C@@H](O)CN2Cc2nccs2)O1)NCc1ccccc1F	·	2	·	4	·	1
Cc1ccc(-c2ccc([C@@H]3[C@@H](CO)N4C(=O)CN(C(=O)Nc5cccc(F)c5)C[C@H]34)cc2)cc1	·	·	·	1	·	2
COc1ccc2c3c([nH]c2c1)[C@H](CO)N(C(=O)CN(C)C)CC31CN(Cc2ccccc2)C1	·	·	·	55*	·	-2
CCC(=O)Nc1ccc(NC(=S)NC(=O)/C=C/c2ccco2)cc1	4	-12	-14	-14	-4	-1
CCc1cccc(CC)c1NC(=O)/C(C#N)=C/c1ccccc1C(F)(F)F	69*	13	-1	·	-12	·
SMILES	N-glyco inh	RAD54 inh	dFosB act	RAD52 anneal inh	PvdQ acylase	F508del corr
COC(=O)Nc1nnc(COc2cccc(C)c2)s1	-2	·	-8	-25	-10	2
Cc1ccc(-c2nc(CN(C)Cc3cccc4cnccc34)c(C)o2)s1	-1	·	-15	-29	51*	4
C[C@@H]1CN([C@@H](C)CO)C(=O)c2cccc(NC(=O)C3CCCCC3)c2O[C@H]1CN(C)Cc1ccccc1	·	-12	·	20	·	0
c1ccc(N2CCN(c3nc(NCc4ccco4)c4ccccc4n3)CC2)cc1	-4	8	45*	·	-5	·
O=C(C1CC1)N1CC(=O)N2[C@H](CO)[C@@H](c3ccc(Br)cc3)[C@H]2C1	·	·	·	-17	·	1
C[C@H](CO)N1C[C@H](C)[C@H](CN(C)S(=O)(=O)c2cccs2)OCCCC[C@H](C)Oc2ccc(N(C)C)cc2C1=O	·	·	·	·	·	2
CO[C@@H]1CN(C)C(=O)c2ccc(NC(C)=O)cc2OC[C@H](C)N(C(=O)C2CCOCC2)C[C@@H]1C	·	12	·	-8	·	0
COc1ccc2c3c([nH]c2c1)[C@H](CO)N(C(=O)CN(C)C)CC31CN(CC2CC2)C1	·	·	·	50*	·	1
Cc1ccc(N2C(=O)c3cccc4c([N+](=O)[O-])ccc(c34)C2=O)c2cccnc12	?	0	-2	0	-7	25*
CC(C)N(CC(=O)Nc1ccc(Cl)cc1C(F)(F)F)C(=O)CCl	34*	·	-10	-9	11	0
Cc1ccc(O)c(Nc2c3ccccc3nc3ccccc23)c1	10	9	35*	2	-3	-1
COc1ccc(C(=O)NC2CCCCC2)cc1S(=O)(=O)N1CCCC1	1	4	-11	·	7	·
O=C(Nc1ccc2cccnc2c1)c1ccc(Br)cc1	0	-2	-12	-13	-9	2
COc1ccc(NS(=O)(=O)c2cc(NC(=O)CNC(=O)c3ccc(C)s3)ccc2Cl)cc1	-1	·	2	-13	-10	-1
Cc1cc(C)nc(N(C#N)Cc2cccc(Cl)c2)n1	-1	·	-1	-7	25	11*
Cc1ccc2c(CNCc3ccccc3)cc(=O)oc2c1	29*	-6	-7	-27	-15	-1
CC(NCC(O)COCCC12CC3CC(CC(C3)C1)C2)c1ccccc1 (stereo unspecified)	-8	18	12	55*	-4	3
